Measured values reported in PubChem BioAssay (NCATS).
Inconclusive results are not listed. A number with no mark means an inactive call. Active and inactive are the calls of the source. The call rests on the fitted dose curve; in most records, active means well fitted curve in the direction sought with a large enough effect; inconclusive means small, poorly fitted or top-dose-only effect, or another doubt; inactive means no such curve, though single readings can be large; an effect the other way counts as inactive or inconclusive.

How the values were obtained:
[1] = Quantitative High-Throughput drug screen in 47 multiple myeloma cell lines against the NCATS MIPE library collection: FR4_PLB cell viability assay (AID 1918924; further: nearly all actives have a fitted effect of over 35% in size)
Outline: (§1)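 Viability readout: CellTiter-Glo luminescence following 5 min room-temperature incubation with reagent. Prior exposure: 48 h, 37C, humidified 5% CO2, 500 cells per well.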

[2] = Quantitative High-Throughput drug screen in 47 multiple myeloma cell lines against the NCATS MIPE library collection: Delta47_JCRB cell viability assay (AID 1918925; further: nearly all actives have a fitted effect of over 45% in size)
Outline: (§2)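 Steps: seed 500 cells per well; pin-transfer MIPE 4.0 library; incubate 48 h at 37C, 5% CO2, humidified; add CellTiter-Glo, 5 min room temperature; read luminescence.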

[3] = Quantitative High-Throughput drug screen in 47 multiple myeloma cell lines against the NCATS MIPE library collection: EJM_DSMZ cell viability assay (AID 1918926; further: nearly all actives have a fitted effect of over 30% in size)
Outline: as §2

[4] = Quantitative High-Throughput drug screen in 47 multiple myeloma cell lines against the NCATS MIPE library collection: AMO1_DSMZ cell viability assay (AID 1918927; further: nearly all actives have a fitted effect of over 30% in size)
Outline: as §2

[5] = Quantitative High-Throughput drug screen in 47 multiple myeloma cell lines against the NCATS MIPE library collection: ARD_JJKsccE7 cell viability assay (AID 1918929)
Outline: as §2

[6] = Quantitative High-Throughput drug screen in 47 multiple myeloma cell lines against the NCATS MIPE library collection: Karpas620_DSMZ cell viability assay (AID 1918959); further: nearly all actives have a fitted effect of over 30% in size
Outline: as §1

[7] = Quantitative High-Throughput drug screen in 47 multiple myeloma cell lines against the NCATS MIPE library collection: KMM1_JCRB cell viability assay (AID 1918960); further: nearly all actives have a fitted effect of over 30% in size
Outline: (§3)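 Here, 48 h treatment with MIPE 4.0 agents at 37 °C preceded an ATP luminescence read. Plating density was 500 cells per well.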

[8] = Quantitative High-Throughput drug screen in 47 multiple myeloma cell lines against the NCATS MIPE library collection: Karpas417_ECACC cell viability assay (AID 1918961); conditions: Karpas417 myeloma viability, CellTiter-Glo ATP luminescence, 48 h; viability (% of DMSO): at 45.8 µM (top of the series)
Outline: (§4)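 Approved and investigational drugs from MIPE 4.0 were added by pin tool to 500 cells per well. After 48 hours at 37C, ATP-based CellTiter-Glo luminescence indicated remaining viability.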

[9] = Quantitative High-Throughput drug screen in 47 multiple myeloma cell lines against the NCATS MIPE library collection: JIM3_ECACC cell viability assay (AID 1918963; further: nearly all actives have a fitted effect of over 35% in size)
Outline: as §1

[10] = Quantitative High-Throughput drug screen in 47 multiple myeloma cell lines against the NCATS MIPE library collection: JIM1_ECACC cell viability assay (AID 1918964)
Outline: as §2

[11] = Quantitative High-Throughput drug screen in 47 multiple myeloma cell lines against the NCATS MIPE library collection: INA6_PLB cell viability assay (AID 1918965; further: nearly all actives have a fitted effect of over 55% in size)
Outline: as §4

[12] = Quantitative High-Throughput drug screen in 47 multiple myeloma cell lines against the NCATS MIPE library collection: JJN3_DSMZ cell viability assay (AID 1918966; further: nearly all actives have a fitted effect of over 50% in size)
Outline: as §2

[13] = Quantitative High-Throughput drug screen in 47 multiple myeloma cell lines against the NCATS MIPE library collection: H1112_PLB cell viability assay (AID 1918967; further: nearly all actives have a fitted effect of over 30% in size)
Outline: as §2

[14] = Quantitative High-Throughput drug screen in 47 multiple myeloma cell lines against the NCATS MIPE library collection: Karpas25_ECACC cell viability assay (AID 1918968; further: nearly all actives have a fitted effect of over 35% in size)
Outline: as §2

[15] = Quantitative High-Throughput drug screen in 47 multiple myeloma cell lines against the NCATS MIPE library collection: KMS27_JCRB cell viability assay (AID 1918970); further: nearly all actives have a fitted effect of over 30% in size
Outline: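 ATP-based viability (CellTiter-Glo luminescence) is measured in cells treated 48 h with approved and investigational drugs at 37 °C. Controls are DMSO-only wells for full viability and media-only wells for none.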

[16] = Quantitative High-Throughput drug screen in 47 multiple myeloma cell lines against the NCATS MIPE library collection: KMS12BM_JCRB cell viability assay (AID 1918971); further: nearly all actives have a fitted effect of over 35% in size
Outline: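 We plated 500 myeloma cells per well, pinned in MIPE 4.0 compounds, and incubated for 48 hours at 37C. ATP was then quantified with CellTiter-Glo, with DMSO and media-only wells defining 100% and 0%.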

[17] = Quantitative High-Throughput drug screen in 47 multiple myeloma cell lines against the NCATS MIPE library collection: KMS12PE_JCRB cell viability assay (AID 1918972); further: nearly all actives have a fitted effect of over 30% in size
Outline: as §4

[18] = Quantitative High-Throughput drug screen in 47 multiple myeloma cell lines against the NCATS MIPE library collection: KHM11_PLB cell viability assay (AID 1918962); further: nearly all actives have a fitted effect of over 35% in size
Outline: as §1

[19] = Quantitative High-Throughput drug screen in 47 multiple myeloma cell lines against the NCATS MIPE library collection: ARP1_JJKsccF8 cell viability assay (AID 1918928; further: nearly all actives have a fitted effect of over 40% in size)
Outline: as §3
Potency means the concentration at half of the fitted maximal effect.

| Structure (SMILES) | Potency [1] | Potency [2] | Potency [3] | Potency [4] | Potency [5] | Potency [6] | Potency [7] | Potency [8] | Potency [9] | Potency [10] | Potency [11] | Potency [12] | Potency [13] | Potency [14] | Potency [15] | Potency [16] | Potency [17] | Potency [18] | Potency [19] |
| --- | --- | --- | --- | --- | --- | --- | --- | --- | --- | --- | --- | --- | --- | --- | --- | --- | --- | --- | --- |
| C=CC(=O)Nc1cc2c(Nc3ccc(F)c(Cl)c3)ncnc2cc1C#CC(C)(C)N1CCN(C)CC1 | 3720 nM (active) | 469 nM (active) | 2090 nM (active) | 662 nM (active) | 1050 nM (active) | 590 nM (active) | 1480 nM (active) | 590 nM (active) | 1660 nM (active) | 1050 nM (active) | 418 nM (active) | 5260 nM (active) | 1870 nM (active) | 526 nM (active) | 833 nM (active) | 332 nM (active) | 833 nM (active) | – | – |
| O=C(NC1CCNCC1)c1[nH]ncc1NC(=O)c1c(Cl)cccc1Cl | 83.3 nM (active) | 372 nM (active) | 105 nM (active) | 1180 nM (active) | 743 nM (active) | 935 nM (active) | 590 nM (active) | 187 nM (active) | 526 nM (active) | 264 nM (active) | 590 nM (active) | 187 nM (active) | 1050 nM (active) | 372 nM (active) | 526 nM (active) | 235 nM (active) | 935 nM (active) | 235 nM (active) | – |
| COCCOc1ccc2c(c1)ncn2-c1ccc2cccc(N3CCC(N)CC3)c2n1 | 10500 nM (active) | 4180 nM (active) | 5900 nM (active) | 2090 nM (active) | 2960 nM (active) | 10500 nM (active) | 526 nM (active) | 590 nM (active) | 10500 nM (active) | 5900 nM (active) | 46.9 nM (active) | 4180 nM (active) | 6620 nM (active) | – | 1660 nM (active) | 9350 nM (active) | 37.2 nM (active) | – | 418 nM (active) |
| CN1CCN(c2cc(C(=O)Nc3ccc4c(c3)-c3c(c(C(N)=O)nn3-c3ccc(F)cc3)CC4)c(Cl)cn2)CC1 | 16600 nM (active) | 935 nM (active) | 833 nM (active) | 7430 nM (active) | 16600 nM (active) | 23500 nM (active) | 20900 nM (active) | – | 6620 nM (active) | 8330 nM (active) | 1050 nM (active) | – | 2350 nM (active) | 2350 nM (active) | 7430 nM (active) | 23500 nM (active) | 20900 nM (active) | 5900 nM (active) | – |
| C[C@@H](Oc1cc(-n2cnc3ccc(CN4CCN(C)CC4)cc32)sc1C(N)=O)c1ccccc1C(F)(F)F | 33.2 nM (active) | 41.8 nM (active) | 23500 nM (active) | 74.3 nM (active) | 26.4 nM (active) | – | 33.2 nM (active) | – | 37.2 nM (active) | – | – | 18700 nM (active) | – | – | – | 46.9 nM (active) | – | – | 105 nM (active) |
| CC(=O)SC[C@@H](C)C(=O)N1CCC[C@H]1C(=O)N[C@@H](Cc1ccccc1)C(=O)O | inactive | inactive | inactive | inactive | inactive | inactive | inactive | inactive | inactive | inactive | inactive | – | – | inactive | – | inactive | inactive | inactive | inactive |
| COc1ccc(C=Cc2cc(OC)c(OC)c(OC)c2)cc1O | inactive | inactive | inactive | inactive | inactive | inactive | inactive | – | inactive | inactive | inactive | – | inactive | – | inactive | – | inactive | inactive | inactive |
| CC1(C)OC2=C(C(=O)c3ccccc3C2=O)[C@H](NCc2ccccc2)[C@H]1O | 2640 nM (active) | 2090 nM (active) | 2350 nM (active) | 662 nM (active) | 4180 nM (active) | 1480 nM (active) | 2350 nM (active) | 1870 nM (active) | 2090 nM (active) | 2640 nM (active) | 2090 nM (active) | 3720 nM (active) | 2350 nM (active) | – | 1180 nM (active) | 8330 nM (active) | 1480 nM (active) | 2640 nM (active) | 5260 nM (active) |
| COc1cc2ncnc(Nc3ccc(F)c(Cl)c3)c2cc1NC(=O)C=CCN1CCCCC1 | 26400 nM (active) | 5260 nM (active) | 20900 nM (active) | 2960 nM (active) | 9350 nM (active) | 2960 nM (active) | 8330 nM (active) | – | 6620 nM (active) | 10500 nM (active) | 3720 nM (active) | 20900 nM (active) | 8330 nM (active) | 2960 nM (active) | 4180 nM (active) | 18700 nM (active) | 1870 nM (active) | 3320 nM (active) | 23500 nM (active) |
